A selection: hits, their analogues and other compounds. The true share with any hit is near 7%.
KAT2A inh = blocks human GCN5L2 histone acetyltransferase | GCN5L2 HAT assay, ThioGlo1 CoA-SH fluorescence | Potency, µM (highest dose often 58.9 µM), usual class: inhibitors | actives 0.21% (n = 390,000)
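Free CoA generated was detected with ThioGlo1 (50uM) fluorescence at Ex340nm/Em540nm, read immediately and after 20 min at room temperature. Enzyme, 20 nM in HEPES pH 7.5 buffer, saw compounds 15 min before adding 75uM H3(1-25) peptide and 70uM acetyl-CoA.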
BAZ2B block = blocks human BAZ2B | Potency, µM (titrated, usually from 114 µM), most hits filed as inhibitors | actives 4.4% (n = 360,000) | AlphaScreen BAZ2B-H3K14Ac peptide displacement | Q9UIF8; also: nearly all actives have a fitted effect of over 60% in size
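AlphaScreen displacement: compounds (up to 110uM) incubated 30 min at room temperature with a preformed 50 nM BAZ2B/50 nM biotinylated H3K14Ac peptide complex in PBS pH 7.4 with Tween-20. Donor and acceptor beads at 10 ug/mL final added, 20 min light-protected before reading.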
PI5P4K alpha inh = blocks human PI5P4K alpha kinase activity | PI5P4Kalpha enzyme, ADP-Glo luminescence, 60 min; hits give low values | AID 652105 | actives 1.2% (n = 330,000) | max response, %; active = max response of -50% or lower; inconclusive = between -30% and -50%; inactive = -30% or higher; also: value at the top dose of about 77 µM
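ADP-Glo luminescence end-point read after a 60 min room-temperature kinase reaction of PI5P4Kalpha plus substrate, initiated with ATP at 5 microM final. Buffer: 0.038 M HEPES pH 7.4, EGTA, 0.1% CHAPS, 5% DMSO.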
JMJD2A Tudor inh = JMJD2A Tudor domain (human) inhibition | O75164 | AlphaScreen JMJD2A-Tudor / H3K4me3 peptide binding | Potency, µM (highest dose often 114 µM), hits mostly inhibitors | actives 4.4% (n = 390,000); also: nearly all actives have a fitted effect of over 50% in size
PLK1 PBD block = inhibitors of human PLK1 polo-box domain binding | P53350 | Plk1 PBD binding of FITC phosphopeptide, fluorescence polarization | Potency, µM, most hits filed as inhibitors | actives 2.8% (n = 360,000); also: series mostly up to about 57 µM; nearly all actives have a fitted effect of over 65% in size
HP1b binding inh = blocks HP1-beta chromodomain binding to methylated histone tails | AID 540317 | actives 0.56% (n = 390,000) | Potency, µM (doses to about 114 µM), hits mostly inhibitors | P83916 | AlphaScreen HP1-beta / biotin-H3K9me3 peptide binding; also: nearly all actives have a fitted effect of over 70% in size
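Compound inhibition of the preformed complex between 50 nM HP1-beta and 50 nM biotinylated H3K9me3 peptide was read by AlphaScreen. Buffer was PBS pH 7.4 with 0.01% Tween-20. Incubations ran 30 min at room temperature, with 10 ug/mL donor/acceptor beads.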
Numbers stand for hits; – = inactive; ? = inconclusive; · = no result given; ! = not confirmed by another sample; [ ] = dose if it differs, or a comment. Unless noted, calls follow the shape of the dose curve; as a rule, active = well fitted curve in the direction sought with a large enough effect; inconclusive = small, poorly fitted or top-dose-only effect, or another doubt; inactive = no such curve, though single readings can be large; an effect the other way counts as inactive or inconclusive.

SMILES | KAT2A inh | BAZ2B block | PI5P4K alpha inh | JMJD2A Tudor inh | PLK1 PBD block | HP1b binding inh
CN=c1scc(-c2cccs2)n1/N=C/c1ccccc1O | – | ? | – | – | – | ?
Cc1cc2c(s1)c1cnn(Cc3cc(F)c(F)c(F)c3F)c(=O)c1n2C | · | · | · | – | · | ·
CCOc1ccc(NC(=O)Cn2c(C)cc3ccccc3c2=O)cc1 | – | – | · | – | · | –
COC(=O)COc1ccc(NC(=O)Cn2nc(-c3ccccc3)c3ccccc3c2=O)cc1 | – | – | – | ? | 27µM | –
O=S(=O)(c1ccc(F)cc1)N1CCCC1 | – | – | – | – | – | –
CC(C)(C)N1[C@@H](CC(=O)O)c2cc(C(F)(F)F)ccc2S1(=O)=O | · | · | – | – | – | –
Cc1ccc(NC(=O)NC(=O)COc2c(F)c(F)cc(F)c2F)c(C)c1 | – | · | – | – | – | –
O=C(C[C@H]1C/C=C\C[C@@H](Cc2ccc(F)cc2)C(=O)OC[C@@H](Cc2c[nH]c3ccccc23)NC1=O)NCCO | – | · | – | – | – | –
Cc1ccccc1NCC(=O)N/N=C/c1c[nH]c2ccccc12 | – | – | – | ? | 30µM | –
Cc1ccc(C(C)C)cc1OCC(=O)NC1CCCCCCC1 | – | – | – | – | – | –
Cc1cc(C)c(/C=C/c2onc(C)c2S(=O)(=O)N2CCC(C(=O)N3CCN(c4ccccc4)CC3)CC2)c(C)c1 | – | – | · | 22µM | · | –
COc1ccc(C(=O)Cc2cc(OC)c(OC)cc2[N+](=O)[O-])cc1 | – | – | · | – | – | –
COc1ccc(C(=O)N2CCN(c3ccc(C)c(C)c3)CC2)cc1OC | – | – | – | – | – | –
Cc1cc(-c2n[nH]c(=S)n2/N=C/c2ccc(C)o2)n[nH]1 | – | – | – | 3.2µM | – | ?
CCC(=O)OC1C(N(C)C)CC(C)O[C@H]1O[C@H]1[C@H](C)[C@@H](O[C@H]2CC(OC)[C@@H](O)C(C)O2)[C@H](C)C(=O)O[C@@H](CC)[C@](C)(O)[C@@H](O)[C@H](C)C(=O)[C@@H](C)C[C@]1(C)O (some centres undefined) | – | · | · | · | · | ·
CCN(CC)c1ccc(/C=N/NS(=O)(=O)c2ccc(C)c([N+](=O)[O-])c2)cc1 | – | ? | – | 35µM | – | ?
Cc1ccc(NC(=O)CCC(=O)c2cccs2)cc1 | – | – | – | – | – | –
CCCOc1ccc(OCCOCCN2CCc3ccccc3C2)cc1 | – | 50.1µM | – | 3.55µM | – | ?
Cc1cccc(NC(=O)CSCC(=O)Nc2ccccc2N2CCCC2)c1 | – | 35µM | – | ? | – | –
CNC(=O)c1ccc(NC(=O)COc2ccc(-c3nn(C)c(=O)c4ccccc34)cc2)cc1 | – | – | · | – | · | –
O=C(NCc1ccc2c(c1)OCO2)C1CCCN(S(=O)(=O)c2cccc3nonc23)C1 (centres undefined) | – | – | ? | –[11.4 µM] | 27µM! | –
O=C(NC1CCCCC1)C(c1ccc(-c2ccccc2)cc1)n1c(=O)c(-c2ccco2)nc2ccccc21 (centres undefined) | · | · | -92 | · | ? | ·
CCN(CC)S(=O)(=O)c1ccc(Cl)nc1 | – | · | – | – | – | –
COc1ccc(S(=O)(=O)Nc2cccc(-c3ccc4nncn4n3)c2)c(OC)c1 | – | – | – | – | 16.8µM | ?
Cc1ccc(CCNC(=O)CC(C)CC2=NS(=O)(=O)c3ccccc3N2)cc1 (centres undefined) | – | – | – | – | – | –
O=c1[nH]c(=S)[nH]c2sccc12 | – | – | ? | 3.5µM | 15µM | ?
COC(=O)c1[nH]c2ccccc2c1NC(=O)CN1CCN(Cc2ccc3c(c2)OCO3)CC1 | – | – | – | 79.4µM | – | –
COc1ccc(/C=C2\SC(N)=NC2=O)cc1Br | – | ? | -51 | – | – | –
Cn1ncc([N+](=O)[O-])c1C(=O)Nc1ccccc1C(=O)O | – | – | -52 | – | – | –
